Assay type in all cases: functional
Test [1] relates to Plasmodium falciparum. The test is described as follows: GSK_TCMDC: Inhibition of Plasmodium falciparum 3D7 in whole red blood cells, using parasite LDH activity as an index of growth. Test compounds present at 2uM.
Test [2] concerns Plasmodium falciparum. The test is described as follows: GSK_TCMDC: Inhibition of Plasmodium falciparum Dd2 in whole red blood cells, using parasite LDH activity as an index of growth. Test compounds present at 2uM.
The test system of test [3] is HepG2. Description: GSK_TCMDC: Percent inhibition of human HepG2 cell line. Test compounds present at 10uM.

The structures appear in SMILES notation.

Take `O=C(NCc1ccccc1F)c1ccc(N2CCC(NCc3cccc(-n4cccn4)c3)CC2)cc1`: the Inhibition – broadly, how much of the control response was suppressed – in test [1] worked out at 89%; in test [2] it was 3%; in test [3], 9%.
For `O=C(c1cccs1)N1N=C(c2cccs2)CC1c1cccc([N+](=O)[O-])c1` (centres undefined), in that order: 95%, 27% and 5%.
For `CCC(CC)(Cc1ccccc1)NC(=O)[C@H](CC(C)C)Nc1ccc(C#N)c2ccccc12.O=C(O)C(F)(F)F`, in that order: 90%, 73% and 57%.
On the same counts, the results for `O=C(NC1CCN(Cc2ccccc2)CC1)c1cccc(-c2nc3ccc(Cl)cc3[nH]2)c1` are 98%, 0% and 6%.
As to `CN1CCN(CCCN(Cc2cccc(-c3cccc(CNCCc4ccccc4)c3)c2)C(=O)Nc2ccccc2)CC1.O=C(O)C(F)(F)F`, the Inhibition in test [1] is recorded as 97%; in test [2], 82%; in test [3], 92%.
Take `COc1ccc(NS(=O)(=O)c2ccc(C(=O)Nc3ccc(C(F)(F)F)cc3)cc2)cc1N1CCN(CC2CC2)CC1.O=C(O)C(F)(F)F`: the values for the Inhibition in test [1], in test [2] and in test [3] were 92%, 0% and 15%, respectively.
For `O=C(O)C(F)(F)F.O=S(=O)(NCCN1CCCC1)c1ccc(-c2ccc(CNCc3ccsc3)cc2)cc1F`, in that order: 96%, 40% and 27%.
For `Cc1ccnc(NC(c2ccc(Cl)c([N+](=O)[O-])c2)c2ccc3cccnc3c2O)c1` (centres undefined), in that order: 89%, 57% and 47%.
On the same counts, the results for `Cc1cccc2nc(-c3ccc(-c4ccc(CNCc5ccccc5)cc4)cc3)[nH]c12.O=C(O)C(F)(F)F` are 99%, 90% and 5%.
Regarding `O=C(O)C(F)(F)F.Oc1ccc(CCNc2nc(NCCOc3cccc4ccccc34)nc(N3CCNCC3)n2)cc1`, the Inhibition is listed as 96% in test [1], 8% in test [2] and 21% in test [3].
For `Cc1cc(O)nc(NC(=N)NOCc2ccccc2)n1`, in that order: 100%, 1% and 0%.
Turning to `C=C[C@H]1CN2CC[C@H]1C[C@@H]2[C@@H](O)c1ccnc2ccc(OC)cc12` [QUINIDINE], the Inhibition in test [1] is on record as 98%; in test [2], 95%; in test [3], 0%.
On the same counts, the results for `O=C1C2C3SC(c4c3ccc3ccccc43)C2C(=O)N1c1ccccc1` (centres undefined) are 96%, 7% and 0%.
For `COc1ccc(NC(=O)Nc2cccc(-c3cccc(-c4nc5ccccc5[nH]4)c3)c2)cc1`, in that order: 100%, 41% and 41%.
On the same counts, the results for `CC(=NNC(=N)N)c1ccc2ccc3ccccc3c2c1.Cl` are 97%, 23% and 14%.
As for `COC(=O)c1cccc(CNCc2ccc(-c3ccc(-c4nc5cc(C(F)(F)F)ccc5[nH]4)cc3)cc2)c1.O=C(O)C(F)(F)F`, the figures for the Inhibition in test [1], in test [2] and in test [3] were 100%, 98% and 22%, respectively.
For `CCCn1c(Sc2ccc(C#N)c([N+](=O)[O-])c2)nnc1-c1ccc(Cl)cc1`, in that order: 96%, 95% and 12%.
On the same counts, the results for `COc1ccc(-c2cccc(NC(=O)c3cccc(F)c3)c2)cc1CN1CCCN(C)CC1.O=C(O)C(F)(F)F` are 100%, 78% and 42%.
For `CC(C)N(CCOc1ccc2c(c1)N(C(=O)Nc1cc(Br)cc(C(F)(F)F)c1)CC2)C(C)C.O=C(O)C(F)(F)F`, in that order: 100%, 100% and 8%.
For the compound `O=C(c1ccccc1[N+](=O)[O-])N(Cc1ccccc1)c1ccccn1`, the values for the Inhibition in test [1], in test [2] and in test [3] were 91%, 0% and 0%, respectively.
Regarding `CCCc1ccc(-c2csc(NC(=O)c3ccc([N+](=O)[O-])o3)n2)cc1`, the Inhibition in test [1] came out at 85%; in test [2], 13%; in test [3] it was 72%.
For `O=S(=O)(Nc1cccc(CCN2CCCCC2CCN2CCCC2)c1)c1ccc(Oc2ccccc2)cc1` (centres undefined), the Inhibition in test [1] was determined as 94%; in test [2] it was 1%; in test [3], 52%.
On the same counts, the results for `Cc1ccc(CNC(=O)c2ccc(CN3CCCN(Cc4ccsc4)CC3)cc2)cc1.O=C(O)C(F)(F)F` are 93%, 0% and 16%.
Take `COc1ccc(-c2c(-c3ccc(OCc4ccccc4)cc3O)n[nH]c2C(F)(F)F)cc1`: the results for the Inhibition in test [1], in test [2] and in test [3] were 93%, 57% and 49%, respectively.
On the same counts, the results for `COc1ccc2nccc(N3CCC(SCCNS(=O)(=O)c4ccc5c(c4)OCCO5)C3)c2n1.Cl` (centres undefined) are 94%, 87% and 36%.
On the same counts, the results for `CCOc1cc(Cc2cnc(N)nc2N)cc(OC)c1OC` are 90%, 0% and 0%.
Regarding `COc1cccc(C(O)CNc2ccnc(Nc3cccc(-c4csc(C)n4)c3)n2)c1` (centres undefined), the Inhibition in test [1] was 99%; in test [2], 73%; in test [3], 38%.
For `CCCNCc1ccc(-c2ccc(CN(Cc3ccc4c(c3)OCO4)C(=O)[C@H]3CCCO3)cc2)nc1.O=C(O)C(F)(F)F`, in that order: 90%, 39% and 18%.

The values are drawn from ChEMBL document CHEMBL1157539, “Thousands of chemical starting points for antimalarial lead identification” (Nature, 2010).
